Screens deposited in PubChem by several laboratories.
An excerpt weighted towards active compounds, which were near 2.1% of everything screened.
Arbovirus inh: arbovirus infection inhibition | arbovirus infection cell-based antiviral screen | inhibition, % at 10 µM | hit rate 0.37% among 200,000 | AID 1251; in the data active = inhibition above about 30%
ROMK primary: modulators of human ROMK potassium channel; hit rate 2% among 130,000; B-score at 10 µM; AID 1918; Tet-inducible ROMK, thallium flux fluorescence; actives lie on both sides;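 active = signal ratio slope over the read window, or its plate-corrected B-score, at least 3 SD from the plate mean, either direction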;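 note: B-score of the F/F0 ratio slope over 7 to 12 s after thallium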
Target sequence (P48048 whole entry, looked up): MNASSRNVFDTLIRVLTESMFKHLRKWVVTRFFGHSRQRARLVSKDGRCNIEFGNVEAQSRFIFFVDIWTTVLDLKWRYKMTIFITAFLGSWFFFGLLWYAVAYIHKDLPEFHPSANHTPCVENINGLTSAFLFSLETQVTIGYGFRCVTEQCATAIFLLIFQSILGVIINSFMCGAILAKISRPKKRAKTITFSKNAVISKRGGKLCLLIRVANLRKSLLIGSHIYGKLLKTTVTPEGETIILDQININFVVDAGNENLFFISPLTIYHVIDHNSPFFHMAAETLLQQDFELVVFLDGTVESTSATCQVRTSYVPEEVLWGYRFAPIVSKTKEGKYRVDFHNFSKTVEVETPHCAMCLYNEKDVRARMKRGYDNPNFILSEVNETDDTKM
m-calpain inh: blocks pig calpain II enzyme activity; purified calpain II, fluorogenic peptide substrate, 30 min; inhibition, % at 16 µM; hit rate 0.37% among 220,000; AID 1236;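 active = inhibition above about 50%, limit read from the data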
Efa HMGR inh: inhibitors of class II HMG-CoA reductase from Enterococcus faecalis; purified E. faecalis HMGR, NADPH absorbance 340 nm kinetic; inhibition, % at 10 µM; hit rate 0.41% among 190,000; AID 1066;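 active = inhibition above a set limit, the median over all tested compounds plus 3 SD, cut at about 9.5% in these data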;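 note: enzyme runs in reverse so mevalonate oxidation gives rising NADPH absorbance; 0% = complete reaction with DMSO and 100% = background rate lacking mevalonate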
HSV replic up: increases HSV replication in cells; AID 1956; maximum fold increase; hit rate 0.005% among 220,000; HSV replication augmentation in cells, fold increase; in the data active = maximum fold increase above about 1.5; tested in PC3 cells
* hit, by the source's call.

Cc1ccc(C2(C)NC(=O)N(CC(=O)Nc3c(C)n(C)n(-c4ccccc4)c3=O)C2=O)cc1 (configuration not stated) was read as Arbovirus inh -5, m-calpain inh -15, Efa HMGR inh 13* and HSV replic up inactive.
Screening O=S(=O)(Nc1nc(-c2sccc2Cl)cs1)c1cc(Cl)ccc1Cl returned Arbovirus inh 4, m-calpain inh 54*, Efa HMGR inh 3 and HSV replic up inactive.
CCCn1c(=O)[nH]c(=O)c2c(C(=O)OCC)cc(-c3cccs3)nc21 was read as Arbovirus inh -12, ROMK primary 1, m-calpain inh inactive, Efa HMGR inh -5 and HSV replic up inactive.
For O=C(CCn1cnnn1)Nc1ccc(Cl)c(Cl)c1 the results were Arbovirus inh -9, ROMK primary 2.2, m-calpain inh -11, Efa HMGR inh 14* and HSV replic up inactive.
Screening Cn1ncc([N+](=O)[O-])c1C(=O)N/N=C/c1cccc([N+](=O)[O-])c1 returned Arbovirus inh -9, m-calpain inh -9, Efa HMGR inh 5 and HSV replic up inactive.
Screening Cc1cccc(C)c1Nc1nc2ccccc2o1 returned Arbovirus inh 46*, m-calpain inh -11, Efa HMGR inh -2 and HSV replic up inactive.
`Cc1ccc(NC(=O)c2cc(N3C(=O)C4CCCCC4C3=O)ccc2N2CCOCC2)cc1` (configuration not stated) gave Arbovirus inh 3, ROMK primary 0.44, m-calpain inh 68*, Efa HMGR inh 2 and HSV replic up inactive.
`CCCn1ncc(CN2CCN(Cc3ccsc3)C(CCO)C2)c1C` (configuration not stated) gave Arbovirus inh 0, ROMK primary -1.6, m-calpain inh -9, Efa HMGR inh 4 and HSV replic up inactive.
For Cc1ccc(C(=O)NC(=S)NNC(=O)COc2ccccc2C)cc1 the results were Arbovirus inh -17, ROMK primary 3*, m-calpain inh -59, Efa HMGR inh -4 and HSV replic up inactive.
Screening CC(C)(C)Cc1nnc(NS(=O)(=O)c2ccccc2)s1 returned Arbovirus inh 5, ROMK primary 0.088, m-calpain inh -25, Efa HMGR inh 14* and HSV replic up inactive.
Screening CCOC(=O)c1c(-c2ncc(C(F)(F)F)cc2Cl)noc1C returned Arbovirus inh 4, ROMK primary -0.59, m-calpain inh 21, Efa HMGR inh 3 and HSV replic up inactive.
Screening Cc1ccc(NC(=O)c2cc(N3C(=O)C4CC=CCC4C3=O)ccc2N2CCCCC2)cc1 (configuration not stated) returned Arbovirus inh -8, m-calpain inh -76, Efa HMGR inh -8 and HSV replic up inactive.
Screening c1ccc(-c2csc3ncnc(NCCCN4CCOCC4)c23)cc1 returned Arbovirus inh 43*, ROMK primary -0.97, m-calpain inh 11, Efa HMGR inh 1 and HSV replic up inactive.
Cc1ccc(NC(=S)Nc2cccnc2)c(S(=O)(=O)N2CCCCC2)c1 was read as Arbovirus inh -2, ROMK primary 0.37, m-calpain inh -38, Efa HMGR inh 1 and HSV replic up inactive.
CCOc1ccc(-c2nnc3sc(-c4ccccc4OC)nn23)cc1 was read as ROMK primary 3.3*.
Screening N#Cc1c(-c2ccccc2Cl)cc(-c2ccccc2)[nH]c1=S returned Arbovirus inh 1, ROMK primary -0.089, m-calpain inh -8, Efa HMGR inh 1 and HSV replic up inactive.
O=C(OCc1nnc(-c2ccccc2)o1)c1ccc2c(c1)OCO2 was read as Arbovirus inh 7, m-calpain inh 72*, Efa HMGR inh -4 and HSV replic up inactive.
`Cc1ccc(NC(=O)CN2C(=O)NC(Cc3ccccc3)C2=O)c(Br)c1` (configuration not stated) gave Arbovirus inh -7, ROMK primary -0.7, m-calpain inh 6, Efa HMGR inh 10* and HSV replic up inactive.
Screening C1=C(c2ccccc2)Nc2ncnn2C1c1ccccc1 (configuration not stated) returned HSV replic up inactive.
Screening Nc1c(-c2ccccc2)c(CSc2nc3ccccc3[nH]2)nn1-c1ccc(Cl)cc1 returned Arbovirus inh 3, ROMK primary -0.63, m-calpain inh 0, Efa HMGR inh 3 and HSV replic up inactive.
Screening CCOc1ccc(NC(=O)CN(C)S(=O)(=O)c2ccc3c(c2)CCC(=O)N3)cc1 returned ROMK primary 1.6, m-calpain inh 24 and HSV replic up inactive.
`CCCCN1C(=O)C(=Nc2cccc3cnccc23)c2ccccc21` gave Arbovirus inh 2, ROMK primary -2, m-calpain inh -22, Efa HMGR inh -5 and HSV replic up inactive.
`CC1(C)CCC23CC[C@]4(C)C(OC2=O)(C3C1)[C@H]1O[C@H]1C1[C@@]2(C)CC[C@@H](O)C(C)(C)C2CC[C@]14C` (some centres not stated) gave HSV replic up inactive.
O=C(O)CNc1ccc(S(=O)(=O)C(F)(F)F)cc1[N+](=O)[O-] was read as m-calpain inh 27 and HSV replic up inactive.
CCCCCC(C)NC(=O)c1ccoc1C (configuration not stated) was read as Arbovirus inh 3, ROMK primary -0.56, m-calpain inh -6, Efa HMGR inh 11* and HSV replic up inactive.
Cn1c(=O)n(C)c2cc([N+](=O)[O-])c(N3CCN(S(C)(=O)=O)CC3)cc21 was read as Arbovirus inh -2, ROMK primary -1.2, m-calpain inh 10, Efa HMGR inh -2 and HSV replic up inactive.
`O=C(CCCN1C(=O)c2ccccc2C1=O)N1CCCCC1` gave Arbovirus inh 5, m-calpain inh 11, Efa HMGR inh 0 and HSV replic up inactive.
`CC1(C)Cc2c(C#N)c(N3CCN(C(=O)c4ccco4)CC3)nc(-c3ccco3)c2CS1` gave Arbovirus inh -6, ROMK primary 2, m-calpain inh -75, Efa HMGR inh -9 and HSV replic up inactive.
Screening CC(C)NC(=O)C(=O)NCCc1ccc(Cl)cc1 returned Arbovirus inh 5, ROMK primary 0.1, m-calpain inh -22, Efa HMGR inh -7 and HSV replic up inactive.
Screening Cc1ccc(CNS(=O)(=O)c2ccc3oc(C(=O)O)c(C)c3c2)cc1 returned Arbovirus inh 7, m-calpain inh -16, Efa HMGR inh -4 and HSV replic up inactive.
For Cc1ccc(C(=O)N2CCN(c3ccccn3)CC2)cc1[N+](=O)[O-] the results were Arbovirus inh -1, ROMK primary -0.57, m-calpain inh 6, Efa HMGR inh 10* and HSV replic up inactive.
Cc1cccc(OCCn2c(=S)[nH]c3ccccc32)c1 was read as Arbovirus inh -14, ROMK primary -0.036, m-calpain inh 3, Efa HMGR inh 11* and HSV replic up inactive.
Screening CC(=O)Nc1nnc(C2=COCCO2)o1 returned Arbovirus inh 14, ROMK primary 0.54, m-calpain inh 11, Efa HMGR inh 10* and HSV replic up inactive.
Screening COc1ccc(S(=O)(=O)N(C)c2ccc(C(=O)N3CCCC3)cc2)cc1 returned Arbovirus inh 24, ROMK primary -0.52, m-calpain inh -3, Efa HMGR inh 9.7* and HSV replic up inactive.
